Results on nine compounds are retold here after PubChem BioAssay (Tox21).

Several values for one entry are separate records, joined by “and”; a condition that tells them apart may be missing. Equal values may be shown once. A number with no mark means an inactive call. Inconclusive results are not listed. Activity calls are given as the source filed them. Unless noted, the call rests on the fitted dose curve; in most records, active means well fitted curve in the direction sought with a large enough effect in the repeat runs; inconclusive means weak or mixed curves; inactive means no such curve, though single readings can be large; an effect the other way counts as inactive or inconclusive.

Assay [1] in a line: qHTS assay to identify small molecule antagonists of the estrogen related receptor (ERR) signaling pathway from Tox21 library - cell viability counter screen (AID 1224834). Further: nearly all actives have a fitted effect of over 30% in size. Further: potency means the concentration at half of the fitted maximal effect. The method, boiled down:
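After 17.5 h of compound exposure at 37 C, ERR cells are incubated with CellTiter-Fluor for 30 min and fluorescence intensity serves as the viability measure.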
In general terms: In qHTS, concentration-response curves come from the screen itself.

Assay [2] concerns the target Luciferin 4-monooxygenase (Photinus pyralis) (UniProt P08659). Put plainly: qHTS assay to identify small molecule inhibitors of firefly luciferase (AID 1224835). Further: nearly all actives have a fitted effect of over 25% in size. Further: potency means the concentration at half of the fitted maximal effect. The method, boiled down: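 Inhibition of purified Photinus luciferase is measured by luminescence. Substrate levels (D-luciferin, ATP) sit at their KM values. Each compound is tested in a concentration series.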

Assay [3] concerns the target Nuclear receptor subfamily 1 group I member 3 (Homo sapiens) (UniProt Q14994). The experiment in a line: qHTS assay to identify small molecule antagonists of the constitutive androstane receptor (CAR) signaling pathway (AID 1224838).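 Further: HepG2 cells stably expressing hCAR with CYP2B6 luciferase reporter stimulated by CITCO; on the % scale 0 is the no-effect control and ±100 the full control effect; nearly all actives have a fitted effect of over 40% in size.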 The method, boiled down:
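Cell line: HepG2 double-stable for hCAR and CYP2B6-2.2kb reporter. Agonist: CITCO, 50 nM final. Compounds: 15 concentrations, 24 h, 37 C. Detection: ONE-Glo luminescence.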

For assay [4] the target is unchanged. Put plainly: qHTS assay to identify small molecule agonists of the constitutive androstane receptor (CAR) signaling pathway (AID 1224839). Further: potency means the concentration at half of the fitted maximal effect; nearly all actives have a fitted effect of over 15% in size. The method, boiled down:
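HepG2 cells stably co-transfected with hCAR and a CYP2B6-2.2kb luciferase reporter; compounds at 15 concentrations with 0.75 uM PK11195 present. After 24 hr at 37 C, luciferase read by ONE-Glo luminescence.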

Assay [5] can be described thus: qHTS assay to identify small molecule antagonists of the estrogen related receptor signaling pathway with the pleiotropic PPARgamma coactivator (PGC) from Tox21 10K library - cell viability counter screen (AID 1224840; active means well fitted cell-killing curve with a large enough effect in the repeat runs, not every such curve was filed as active; further: nearly all actives have a fitted effect of over 40% in size; further: potency means the concentration at half of the fitted maximal effect). The method, boiled down: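 Following seeding of 2,000 PGC/ERR cells/well and 6 hours' incubation, test compounds were delivered in DMSO. The plates then sat 17.5 hours at 37 C before a fluorogenic live-cell protease reagent (CellTiter-Fluor) was read after 30 min.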

The target of assay [6] is Thyrotropin receptor (Homo sapiens) (UniProt P16473). Put plainly: qHTS assay to identify small molecule agonists of the thyroid stimulating hormone receptor (TSHR) signaling pathway (AID 1224843; calls by dose curve; further: nearly all actives have a fitted effect of over 45% in size; further: potency means the concentration at half of the fitted maximal effect; on activation: on the % scale 0 is the no-effect control and ±100 the full control effect). The method, boiled down: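 HEK293 cells stably bearing the thyrotropin receptor were plated at 800 cells/well and challenged with compound (30 min, RT). Accumulated cAMP was quantified via cAMP-d2 competing for cryptate-tagged antibody.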

Assay [7] in a line: qHTS assay to identify small molecule agonists of the hypoxia (HIF-1) signaling pathway - cell viability counter screen (AID 1224844; calls by dose curve; further: on the % scale 0 is the no-effect control and ±100 the full control effect; nearly all actives have a fitted effect of over 50% in size). The method, boiled down:
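Cells (HRE-bla ME-180, 2,000 per well) sat 5 hrs at 37C, got compound for 17 hrs, were read for CCF4-AM FRET, and were finally lysed with CellTiter-Glo for a 30 min room-temperature luminescence read.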

A short description of assay [8]: qHTS assay to identify small molecule agonists of H2AX - cell viability counter screen (AID 1224847; calls by dose curve; further: nearly all actives have a fitted effect of over 30% in size; further: potency means the concentration at half of the fitted maximal effect). The method, boiled down:
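CHO-K1 cells plated overnight at 37C, then exposed 3 h at 37C to compounds at 15 concentrations (0.76% DMSO final). Viability by CellTiter-Glo luminescence after 30 min at room temperature.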

Assay [9] can be described thus: qHTS RealTime-Glo MT Cell Viability Assay in HepG2 cells - 24 hour (AID 1224867). Further: on the % scale 0 is the no-effect control and ±100 the full control effect; nearly all actives have a fitted effect of over 50% in size. The method, boiled down: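 HepG2 cells (600/well) were dispensed with RealTime-Glo reagents, incubated 5 h at 37 °C, then treated with compounds in DMSO for up to 40 h. Nonlytic NanoLuc luminescence reflecting viable cells was read at each stated time point.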
The nature of assay [10]: qHTS RealTime-Glo MT Cell Viability Assay in HEK293 cells - 32 hour (AID 1224868). Further: nearly all actives have a fitted effect of over 50% in size. Further: potency means the concentration at half of the fitted maximal effect. The method, boiled down: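 HEK293 cells seeded with NanoLuc/prosubstrate reagent, rested 5 h at 37 C, then dosed and kept at 37 C up to 40 h. Nonlytic real-time luminescence from viable cells read at 0, 8, 16, 24, 32 and 40 h.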
A short description of assay [11]: A CellTox Green Cytotoxicity Assay to monitor cytotoxicity in HEK293 cells - 0 hour (AID 1224869). Further: on the % scale 0 is the no-effect control and ±100 the full control effect; nearly all actives have a fitted effect of over 50% in size. The method, boiled down:
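Fluorescence intensity, read at 0, 8, 16, 24, 32 and 40 h of compound treatment, reflected dye binding to DNA of dead HEK293 cells; compounds (23 nL, DMSO) were added 5 h after plating cells with reagent.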

Assay [12] is described as follows: qHTS RealTime-Glo MT Cell Viability Assay in HepG2 cells - 40 hour (AID 1224870). The method, boiled down:
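Real-time viability: cells seeded at 600 per well together with NanoLuc and cell-permeant prosubstrate, compounds added after 5 h incubation. Luminescence tracked at 0, 8, 16, 24, 32 and 40 h of exposure.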

Assay [13] is described as follows: qHTS assay to identify small molecule agonists of the constitutive androstane receptor (CAR) signaling pathway - cell viability counter screen (AID 1224836). Further: on the % scale 0 is the no-effect control and ±100 the full control effect; nearly all actives have a fitted effect of over 45% in size. The method, boiled down: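 HepG2 cells stably carrying hCAR and a CYP2B6-2.2kb reporter; 15-concentration compounds plus PK11195 (final 0.75 uM), 23 hr at 37 C/5% CO2. Viability read by CellTiter-Fluor fluorescence.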

A short description of assay [14]: qHTS assay to identify small molecule antagonists of the constitutive androstane receptor (CAR) signaling pathway - cell viability counter screen (AID 1224837). Further: on the % scale 0 is the no-effect control and ±100 the full control effect; nearly all actives have a fitted effect of over 45% in size. The method, boiled down:
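Counter screen run in HepG2-CYP2B6-hCAR cells: 4 hr settle, compound titration (15 concentrations) with 50 nM CITCO, 23 hr at 37 C/5% CO2, CellTiter-Fluor fluorescence.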

Assay [15] in a line: qHTS assay to identify small molecule agonists of H2AX (AID 1224845; active means well fitted activation curve with a large enough effect in the signal ratio in the repeat runs, not every such curve was filed as active; the % refers to the signal ratio; further: on the % scale 0 is the no-effect control and ±100 the full control effect). The method, boiled down: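 Phospho-H2AX Ser139 measured by HTRF (ex 320 nm; em 665 and 620 nm) after 24 hr antibody incubation. Compounds, 15 concentrations, 0.76% DMSO, were applied to CHO-K1 cells for 3hr at 37C before lysis.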
Assay [16] in a line: qHTS assay to identify small molecule agonists of the hypoxia (HIF-1) signaling pathway (AID 1224846; active means well fitted activation curve with a large enough effect in the signal ratio in the repeat runs, not every such curve was filed as active; the % refers to the signal ratio; further: on the % scale 0 is the no-effect control and ±100 the full control effect). The method, boiled down:
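A low-serum medium (0.5% dialyzed FBS) holding 2,000 HRE-bla ME-180 cells per well is preincubated for 5 hrs, dosed with compounds by pintool, and kept a further 17 hrs at 37C, 5% CO2 before CCF4-AM FRET detection of beta-lactamase.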

Assay [17] can be described thus: qHTS assay to identify small molecule antagonists of the estrogen related receptor signaling pathway with the pleiotropic PPARgamma coactivator (PGC) from Tox21 10K library (AID 1224841; call rule not given here). The method, boiled down:
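qHTS antagonist format: PGC/ERR cells, 2k/well, compound in DMSO by pin transfer after 6 h attachment, 18 h treatment at 37 C, One-Glo luminescence read at 30 min.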

Assay [18] is described as follows: qHTS assay to identify small molecule antagonists of the estrogen related receptor (ERR) signaling pathway from Tox21 library (AID 1224848). The method, boiled down:
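Reading was by luminescence 30 min after ONE-Glo addition. Before that, ERR cells at 2,000 per well had rested 6 h at 37 C/5% CO2 and then received pin-tooled compounds in DMSO for 18 h at 37 C.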

Assay [19] can be described thus: qHTS assay to identify small molecule agonists of the estrogen related receptor (ERR) signaling pathway from Tox21 library (AID 1224849; calls by dose curve; further: on the % scale 0 is the no-effect control and ±100 the full control effect; nearly all actives have a fitted effect of over 15% in size). The settings on record: ERR reporter cell line, ONE-Glo luciferase, 18 h. The method, boiled down: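 Screening used an NTP-provided ERR luciferase cell line. Compounds in DMSO were added 6 h after seeding and left 18 h at 37 C before a 30 min ONE-Glo step and luminescence reading.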

Sequence of Thyrotropin receptor (Homo sapiens) (P16473 whole entry, looked up): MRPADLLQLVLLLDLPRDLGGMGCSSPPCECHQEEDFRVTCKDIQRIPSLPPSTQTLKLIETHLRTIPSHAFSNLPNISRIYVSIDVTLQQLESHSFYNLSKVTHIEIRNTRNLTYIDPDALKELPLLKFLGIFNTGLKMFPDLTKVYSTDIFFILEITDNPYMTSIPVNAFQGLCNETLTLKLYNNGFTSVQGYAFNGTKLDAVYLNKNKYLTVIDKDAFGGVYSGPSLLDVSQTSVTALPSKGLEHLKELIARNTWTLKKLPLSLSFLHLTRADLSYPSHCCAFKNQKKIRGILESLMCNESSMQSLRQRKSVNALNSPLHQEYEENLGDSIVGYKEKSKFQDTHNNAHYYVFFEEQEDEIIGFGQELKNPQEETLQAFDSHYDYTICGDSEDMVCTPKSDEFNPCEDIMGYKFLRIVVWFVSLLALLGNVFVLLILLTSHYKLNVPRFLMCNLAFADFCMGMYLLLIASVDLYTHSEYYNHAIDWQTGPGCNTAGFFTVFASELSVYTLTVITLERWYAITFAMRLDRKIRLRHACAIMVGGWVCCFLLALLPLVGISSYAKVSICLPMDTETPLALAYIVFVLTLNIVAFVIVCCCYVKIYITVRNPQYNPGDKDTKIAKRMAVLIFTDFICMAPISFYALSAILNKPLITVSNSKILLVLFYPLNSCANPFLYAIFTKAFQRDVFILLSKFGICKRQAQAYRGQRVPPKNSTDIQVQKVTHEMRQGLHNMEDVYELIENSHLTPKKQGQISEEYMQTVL
Sequence of Luciferin 4-monooxygenase (Photinus pyralis) (P08659 whole entry, looked up): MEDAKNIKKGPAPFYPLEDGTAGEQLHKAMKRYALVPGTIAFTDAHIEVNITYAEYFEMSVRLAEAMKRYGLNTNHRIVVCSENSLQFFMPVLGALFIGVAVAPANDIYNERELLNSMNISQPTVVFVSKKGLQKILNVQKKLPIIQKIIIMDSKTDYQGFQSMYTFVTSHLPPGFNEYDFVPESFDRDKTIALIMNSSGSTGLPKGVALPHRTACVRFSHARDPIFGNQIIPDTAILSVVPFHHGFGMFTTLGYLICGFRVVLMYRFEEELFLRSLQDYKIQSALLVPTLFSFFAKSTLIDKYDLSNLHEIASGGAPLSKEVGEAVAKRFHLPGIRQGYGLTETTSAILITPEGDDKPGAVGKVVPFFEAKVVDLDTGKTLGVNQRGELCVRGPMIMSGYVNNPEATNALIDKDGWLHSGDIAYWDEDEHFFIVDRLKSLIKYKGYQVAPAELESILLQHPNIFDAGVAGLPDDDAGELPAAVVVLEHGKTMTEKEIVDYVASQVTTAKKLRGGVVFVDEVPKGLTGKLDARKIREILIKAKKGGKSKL
Sequence of Nuclear receptor subfamily 1 group I member 3 (Homo sapiens) (Q14994 whole entry, looked up): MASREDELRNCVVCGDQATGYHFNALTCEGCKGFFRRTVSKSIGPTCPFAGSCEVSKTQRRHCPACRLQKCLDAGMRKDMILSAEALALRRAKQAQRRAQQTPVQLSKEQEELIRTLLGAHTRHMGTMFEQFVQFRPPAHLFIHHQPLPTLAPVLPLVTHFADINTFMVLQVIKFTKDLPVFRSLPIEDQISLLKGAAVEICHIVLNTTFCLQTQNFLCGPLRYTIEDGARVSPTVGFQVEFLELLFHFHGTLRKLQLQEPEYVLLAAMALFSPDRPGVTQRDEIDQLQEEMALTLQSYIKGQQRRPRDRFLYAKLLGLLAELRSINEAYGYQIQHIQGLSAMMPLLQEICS

As to `Nc1ccc(N=Nc2ccccc2)c(N)n1`, the Potency in assay [1] is 48.8 µM (active) and 48.6 µM (active) and 21.1 µM (active); in [2], 8.99 µM (active) and 7.96 µM (active) and 7.76 µM (active); in assay [4], 24.5 µM (active) and 9.69 µM (active) and 5.96 µM (active); in assay [5] it was 38.6 µM (active); in assay [10], 43.9 µM (active) and 24.5 µM (active). Also, the Potency entry in assay [3], in [6], in assay [7], in assay [8] and in assay [11] was “inactive” throughout. In addition, the result in [9] and in assay [12] was inactive.
Regarding `CCc1cc(C(N)=S)ccn1`, the Potency entry in assay [1], in [13], in assay [14], in assay [5], in [6] and in assay [7] was “inactive” each time. Also, the Potency entry in assay [15], in assay [8], in assay [10] and in assay [11] was “inactive” each time. Moreover, the compound was called inactive in assay [9] and in assay [12].
With `Cn1cnc2c1c(=O)[nH]c(=O)n2C`, the Potency entry in [1], in [2], in assay [13], in assay [14], in assay [3] and in assay [5] was “inactive” each time. In addition, the Potency entry in [6], in [7], in [15], in assay [8], in [10] and in assay [11] was “inactive” each time. The compound was called inactive in assay [9] and in assay [12].
For the compound `N[C@@H](Cc1c[nH]c2ccccc12)C(=O)O`, the Potency entry in [1], in assay [2], in assay [13], in assay [14], in assay [5] and in [6] was “inactive” each time. The Potency result in [7], in assay [15], in assay [8], in [10] and in [11] was “inactive” throughout. For the same compound, the call in [16], in assay [9] and in [12] was inactive.
Turning to `O=C(O)CCCCC1CCSS1` (stereo not drawn), the Potency result in [1], in [2], in assay [13], in [14], in [5] and in [17] was “inactive” in each case. The Potency entry in assay [6], in assay [7], in [15], in assay [8], in [18] and in assay [10] was “inactive” each time. Also, the Potency result in assay [11] is “inactive”. Further, the activity change, positive = activation in assay [19] (at 42.5 µM (top of the series)) was 4.75%; in assay [19] (at 92.4 µM (top of the series)), -0.498% and 6.05%. For the same compound, the compound was called inactive in assay [9] and in [12].
For the compound `C[C@]12CC[C@@H]3c4ccc(O)cc4CC[C@H]3[C@@H]1CCC2=O`, the Potency result in assay [1], in assay [13], in assay [14], in assay [5], in [7] and in [15] was “inactive” throughout. Also, the Potency entry in assay [8] and in [11] was “inactive” each time. Besides, the result in assay [16], in assay [9] and in assay [12] was inactive.
In the case of `C#C[C@]1(O)CC[C@H]2[C@@H]3CCc4cc(O)ccc4[C@H]3CC[C@@]21C`, the Potency was 27.1 µM (active) and 19.3 µM (active) and 8.41 µM (active) in [1]; 13.6 µM (active) and 21.7 µM (active) and 8.41 µM (active) in [6]; 100 µM (active) and 61.9 µM (active) in [8]; 8.65 µM (active) and 19.5 µM (active) in assay [10]. For the same compound, the Potency entry in [2], in assay [13], in [14], in assay [7], in assay [15] and in assay [11] was “inactive” in each case. The compound was classed as inactive in [16], in assay [9] and in [12].
On to `Cc1cnc(NC(=O)C2=C(O)c3ccccc3S(=O)(=O)N2C)s1`, for which the Potency entry in assay [1], in assay [13], in assay [14], in assay [5], in [7] and in assay [15] was “inactive” in each case. In addition, the Potency result in assay [8], in assay [10] and in [11] was “inactive” each time. For the same compound, in assay [2], the Potency is 31.8 µM (active) and 22.4 µM (active) and 34.7 µM (active). Besides, the result in [9] and in assay [12] was inactive.
With `CC(=O)Oc1ccccc1C(=O)O`, the Potency entry in assay [1], in [2], in assay [13], in assay [14], in assay [5] and in assay [6] was “inactive” in each case. Besides, the Potency result in assay [7], in assay [15], in assay [8], in assay [10] and in assay [11] was “inactive” each time. Moreover, the result in assay [9] and in assay [12] was inactive.
